MITF inh: blocks human microphthalmia-associated transcription factor; AlphaScreen MITF homodimerization, bead proximity signal; inhibition, % at 2.6 µM; hit rate 0.91% among 650,000; in the data active means inhibition above about 50%;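 further: 0% = vehicle wells with protein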
Target sequence (O75030 whole entry, looked up): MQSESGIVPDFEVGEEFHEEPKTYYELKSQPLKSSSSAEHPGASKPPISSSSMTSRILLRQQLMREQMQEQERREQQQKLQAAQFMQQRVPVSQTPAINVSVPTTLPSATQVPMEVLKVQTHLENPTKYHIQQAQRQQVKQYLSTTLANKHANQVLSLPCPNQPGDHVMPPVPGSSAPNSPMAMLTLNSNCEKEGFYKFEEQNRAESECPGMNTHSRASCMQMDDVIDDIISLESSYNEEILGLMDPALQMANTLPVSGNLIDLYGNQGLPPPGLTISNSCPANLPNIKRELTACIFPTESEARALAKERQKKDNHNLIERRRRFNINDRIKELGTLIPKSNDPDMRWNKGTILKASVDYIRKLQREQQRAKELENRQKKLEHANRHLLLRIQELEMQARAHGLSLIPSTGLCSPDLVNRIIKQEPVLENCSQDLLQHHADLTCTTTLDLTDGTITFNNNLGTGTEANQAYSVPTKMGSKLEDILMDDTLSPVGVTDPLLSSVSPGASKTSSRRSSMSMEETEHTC
GPR151 activ: activates the human receptor GPR151; PathHunter beta-arrestin GPR151 cells, luminescence; hit rate 1% among 650,000; Q8TDV0; AID 1508602; activation, % at 11.2 µM; in the data active means activation above about 4.9%;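 further: 0% = median of compound wells and 100% = cells with positive control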
FBW7 activator: activators of human E3 ligase FBW7; normalized activity (activation), % at 26.1 µM; Q969H0; hit rate 0.13% among 650,000; AlphaScreen FBW7–phospho-cyclin E peptide binding, activator screen; in the data active means normalized activity above about 1.9%;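 further: purified mutant Fbw7 with reduced substrate affinity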
TEAD-YAP inh: TEAD-YAP interaction inhibition | hit rate 1.4% among 640,000 | AID 1259422 | HEK-TIYL cells, TEAD-Gal4/YAP UAS-luciferase luminescence | inhibition, % at 9.12 µM; in the data active means inhibition above about 32%;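 further: 0% = median of test compound wells and 100% = reference inhibitor wells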
* marks the source's active call; other numbers are inactive results. In the library only some 3.4% were active in any assay of this set; here they are far more common.

SMILES	MITF inh	GPR151 activ	FBW7 activator	TEAD-YAP inh
Cc1ccc(-n2nc3ccc(NC(=S)NC(=O)c4oc5ccccc5c4C)cc3n2)cc1	-17	-1	0	-1
Cc1ccc2c(c1)N(C)/C(=C/c1cccc[n+]1C)S2	2	0	0	55*
CN1/C(=C\C(C[N+](=O)[O-])c2ccc3c(c2)OCO3)C(C)(C)c2ccccc21 (centres undefined)	8	0	0	49*
CC1CN(C(=O)COc2ccc(Cl)cc2Br)CC(C)O1 (centres undefined)	-1	1	0	0
C=CCN1C(=O)S/C(=C\c2cc(C)n(CC)c2C)C1=O	-3	-1	0	-18
COc1ccccc1NC(=O)Cn1cnc2sc(C(=O)NC3CCCC(C)C3C)c(C)c2c1=O (centres undefined)	12	-1	2.0*	-10
COc1cccc(C(=O)Nc2nnc(SC)s2)c1	-3	-10	0	43*
COc1ccc(COC(=O)c2cccc(S(=O)(=O)NCc3ccccc3)c2)cc1F	-3	1	0	45*
O=C(CCSc1ccccc1)NC(=O)CSc1ccccc1	0	-1	0	-8
COc1ccc(N(Cc2ccccc2)C(=O)c2nc(S(C)(=O)=O)ncc2Cl)cc1	6	0	0	98*
O=C(CNC(=O)c1cc(-c2ccco2)nc2ccccc12)Nc1ccc(F)c(F)c1F	14	1	0	4
N#CC(C#N)=C1C=CC=CN1/C(=C\c1ccccc1)C(=O)c1ccccc1	12	1	1	-5
Cn1c(-c2ccccc2)c(/C=C(\C#N)c2nn(CCO)c(N)c2C#N)c2ccccc21	-8	0	0	50*
COc1cccc2c1OC(c1ccccc1Cl)N1N=C(c3ccc(C)o3)CC21 (centres undefined)	3	-1	0	44*
COc1ccc(CN2C[C@@H]3C[C@@H](c4nc5c(s4)CCCC5)N4CCC[C@@]34C2=O)cc1	-1	-1	0	-9
CC(C)CC(=O)Nc1ccnn1C1CCN(CC2=CC[C@H]3C[C@@H]2C3(C)C)CC1	4	0	0	4
O=C(O)c1cc(S(=O)(=O)Nc2ccc3c(c2)OCCO3)c(Cl)cc1Cl	5	1	0	36*
COc1cc(OC)cc(C(=O)N2c3cc(C)ccc3-c3c(ssc3=S)C2(C)C)c1	0	-1	0	-1
COc1cccc(/C=N/Nc2ccc([N+](=O)[O-])cn2)c1O	-12	-5	8.6*	66*
O=C(CSc1nncn1-c1ccccc1)Nc1nc2c(F)c(F)c(F)cc2s1	10	-1	3.9*	-7
O=C(NCc1ccccc1)c1cccc(Nc2ccc(N3CCOCC3)cc2)n1	7	3	0	25
CC(Nc1ncnc2ccc(Br)cc12)c1ccccc1 (centres undefined)	19	-1	0	34*
Cc1ccc2nc(/C(C#N)=C/c3cccn3-c3ccc(S(N)(=O)=O)cc3)[nH]c2c1	-2	1	0	3
CCN1/C(=C/c2ccc3cc(NC(C)=O)ccc3[n+]2CC)Sc2ccccc21	6	0	-1	52*
CC(=O)OC1c2cc(C)ccc2NC(c2ccccc2)C1(C)C (centres undefined)	-1	0	0	63*
SMILES	MITF inh	GPR151 activ	FBW7 activator	TEAD-YAP inh
CN1CCN(c2ncn(-c3ccc(Nc4nccc(-c5cc(C#N)cc(N6CCC(O)CC6)c5)n4)cc3)n2)CC1	3	-1	0	42*
Cc1ccccc1NC(=O)CN1CCN(Cc2ccccc2)CC1	12	0	0	-2
Cc1ccc(/C=N/NC(=O)COc2ccccc2C)cc1	-3	-1	0	50*
CCN(Cc1ccccc1)c1ccc(/C=N/NC(=O)C(N)=O)cc1	-10	0	0	16
O=C(CN(Cc1ccccc1)S(=O)(=O)c1ccc(F)cc1)Nc1cccc([N+](=O)[O-])c1	13	3	0	3
CC(=O)N(CN1C(=O)c2ccccc2C1=O)c1ccc(C)cc1	18	-1	0	0
COc1cc(SC)ccc1C(=O)Nc1nnc(CC(C)C)s1	6	1	0	-50
COCCc1nnc(NC(=O)c2ccc3c(c2)CCCC3)o1	16	1	-1	3
CCN(c1ccccc1)S(=O)(=O)c1ccc(C(=O)Nc2ccc(C(C)=O)cc2)cc1	8	3	2.3*	7
N#C/C(=C\c1ccc(-c2cccc(Cl)c2)o1)C(=O)NCCN1CCOCC1	7	0	1	2
COc1cc(C(=O)N2N=C(C)CC2(O)C(F)(F)F)cc(OC)c1OC (centres undefined)	-3	1	0	60*
